# The source made the active and inactive calls. No rule for the calls is given here.
# Test: Biochemical counterscreen for C difficile toxins, absence of UDPG, inhibitor dose response (AID 720650)
# Details: series mostly up to 19.5 µM
row,Structure (SMILES),AC50
1,CCN1CC(CNCc2cn(-c3ccc(OC)cc3)nc2-c2ccccc2Cl)CC1=O (centres undefined),inactive
2,CN1c2ccc(-c3ccccc3)cc2[C@@H]2[C@@H](CCN2C(=O)CN2CCOCC2)[C@@H]1CO,7.03 µM (active)
3,Cc1cc(C)c2nc(C)cc(N/N=C/c3ccc(O)cc3)c2c1,12.1 µM (active)
4,Cc1ccc(S(=O)(=O)N2CC(CBr)=CCC2c2ccccc2)cc1 (centres undefined),13.9 µM (active)
5,Oc1ccc2c(ccc3[nH]cnc32)c1,20.8 µM (active)
6,COc1cc(/C=N/NC(=O)c2cccc([N+](=O)[O-])c2)ccc1O,inactive
7,CC(/C=N/n1c(-c2ccncc2)n[nH]c1=S)=C\c1ccco1,inactive
8,O=C(NNc1ccc(-c2csnn2)cc1)c1ccccc1C(F)(F)F,0.432 µM (active)
9,CC(=O)N(C)C[C@@H]1Oc2cc(/C=C/c3ccccc3)ccc2S(=O)(=O)N([C@H](C)CO)C[C@@H]1C,> 39 µM (inactive)
10,CCc1ccccc1NC(=O)CN1CCN(CC(=O)NCc2ccc(Cl)cc2)CC1,inactive
11,O=C(C[C@@H]1C[C@@H]2c3cc(NC(=O)c4ccc5c(c4)OCO5)ccc3O[C@@H]2[C@@H](CO)O1)NCc1cccc(F)c1,inactive
12,O=C(O)c1cc(S(=O)(=O)Nc2ccc3cn[nH]c3c2)ccc1Cl,inactive
13,C[C@H](CO)N1C[C@H](C)[C@@H](CN(C)C(=O)Nc2ccc(C(F)(F)F)cc2)Oc2c(cccc2N(C)C)C1=O,19 µM (active)
14,COc1ccc(C2=NS(=O)(=O)N(C)C(C(=O)NCc3ccccc3)=C2)cc1OC,inactive
15,CCSc1nnc(NC(=O)C2CC2c2ccccc2)s1 (centres undefined),inactive
16,COc1cc2ccccc2cc1C(=O)N/N=C/c1cccs1,inactive
17,CCCS(=O)(=O)NC(=O)C1(C)CCN(C(=O)c2ccco2)C1 (centres undefined),inactive
18,CCOCC(=O)Nc1cc(Cl)ccc1C,inactive
19,COc1cc2c(cc1N)-c1ccc(N)cc1C2=O,1.18 µM (active)
20,COc1cc(/C=N/N2C(=O)C3C4C=CC(CC4)C3C2=O)ccc1O (centres undefined),inactive
21,Cn1c(=O)[nH]c(=O)c2c1[nH]c(=S)n2CCCc1ccccc1,inactive
22,Cc1cnc([N+](=O)[O-])n1CCOC(=O)NC(=O)c1ccc(F)cc1,inactive
23,CN1C(=O)c2cc(NC(=O)c3cccc(F)c3)ccc2OC[C@@H]2O[C@@H](CC(=O)NCC3CCCCC3)CC[C@H]21,inactive
24,COc1cc(/C=N/NC(=O)CCN2CCCCC2)ccc1O,inactive

# From PubChem BioAssay AID720650 (Broad Institute, 2013)
